Reference: article PMC7862700, “An all-to-all approach to the identification of sequence-specific readers for epigenetic DNA modifications on cytosine”

Key:
Assay in all cases: DAPPL (digital affinity profiling via proximity ligation, sequencing); 10 mM Tris-HCl pH 7.5, 50 mM NaCl, 1 mM DTT, 4% glycerol, room temperature, 30 min; GST-TFs on glutathione beads, 16-mer random dsDNA library, 0.1% formaldehyde crosslink after washing; high values mean tight binding
Details in all cases: protein: recombinant; tags: N-terminal GST; dsDNA, one strand shown
FEV = target: T1, FEV (Homo sapiens, UniProt Q99581 1-238)
T1 sequence: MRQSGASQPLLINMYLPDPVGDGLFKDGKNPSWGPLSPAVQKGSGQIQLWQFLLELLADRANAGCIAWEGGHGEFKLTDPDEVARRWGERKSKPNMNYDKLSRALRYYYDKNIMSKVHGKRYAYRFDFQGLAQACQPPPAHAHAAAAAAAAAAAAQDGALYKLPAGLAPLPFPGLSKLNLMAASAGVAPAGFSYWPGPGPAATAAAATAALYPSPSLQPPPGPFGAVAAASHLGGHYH
Summary of the method: (§1)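 Sequencing on an Illumina NextSeq500 followed washing, crosslinking with 0.1% formaldehyde, proximity ligation (BsaI/T4 ligase, 1 h, 37 °C) and PCR amplification of pools that had been incubated for 30 min at room temperature with 200 nmole of a random double-stranded 16-mer DNA library in Tris/NaCl/DTT/glycerol buffer. Each pool held DNA-barcoded human transcription factors, expressed in yeast as GST fusions and captured on glutathione beads, plus a tag-only sample. Binding signal is a hexamer's read frequency for a factor divided by its frequency in the tag-only sample.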

ETV5 = ETV5 (Homo sapiens, UniProt P41161 1-510)
Summary of the method: as §1

SPIC = target: T2, SPIC (Homo sapiens, UniProt Q8N5J4 1-248)
T2 sequence: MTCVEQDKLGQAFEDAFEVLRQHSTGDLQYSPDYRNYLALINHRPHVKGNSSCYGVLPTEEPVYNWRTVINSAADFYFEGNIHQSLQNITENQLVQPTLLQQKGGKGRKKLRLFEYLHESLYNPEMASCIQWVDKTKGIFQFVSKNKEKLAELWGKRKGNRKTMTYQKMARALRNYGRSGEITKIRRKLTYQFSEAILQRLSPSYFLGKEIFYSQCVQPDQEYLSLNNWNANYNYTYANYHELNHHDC
Summary of the method: as §1

ELF4 = ELF4 (Homo sapiens, UniProt Q99607 1-663)
Summary of the method: as §1

ELK4 = target: T3, ELK4 (Homo sapiens, UniProt P28324-2 1-405)
T3 sequence: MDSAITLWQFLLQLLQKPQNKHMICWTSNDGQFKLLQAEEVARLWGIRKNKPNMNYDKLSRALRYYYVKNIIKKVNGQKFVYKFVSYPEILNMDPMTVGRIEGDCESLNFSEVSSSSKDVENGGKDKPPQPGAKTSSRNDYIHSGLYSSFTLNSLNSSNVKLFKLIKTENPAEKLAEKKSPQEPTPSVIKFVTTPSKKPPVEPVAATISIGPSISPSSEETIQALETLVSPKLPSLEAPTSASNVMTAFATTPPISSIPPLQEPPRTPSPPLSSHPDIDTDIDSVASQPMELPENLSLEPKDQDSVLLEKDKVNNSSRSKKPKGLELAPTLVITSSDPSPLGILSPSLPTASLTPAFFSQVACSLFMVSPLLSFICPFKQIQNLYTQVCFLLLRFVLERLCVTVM
Summary of the method: as §1

ETV2 = target: T4, ETV2 (Homo sapiens, UniProt O00321 1-342)
T4 sequence: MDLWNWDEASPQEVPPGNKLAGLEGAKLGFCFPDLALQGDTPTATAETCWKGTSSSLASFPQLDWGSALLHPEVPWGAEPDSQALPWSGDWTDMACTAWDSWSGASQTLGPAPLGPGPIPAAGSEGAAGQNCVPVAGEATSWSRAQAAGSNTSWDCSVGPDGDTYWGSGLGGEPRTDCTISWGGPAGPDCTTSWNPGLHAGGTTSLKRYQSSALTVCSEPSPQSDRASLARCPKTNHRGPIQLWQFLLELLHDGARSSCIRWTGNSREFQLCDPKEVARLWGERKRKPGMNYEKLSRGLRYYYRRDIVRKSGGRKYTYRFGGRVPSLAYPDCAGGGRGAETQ
Summary of the method: as §1

ETV1 = ETV1 (Homo sapiens, UniProt P50549 1-477)
Summary of the method: as §1

ERF = target: T5, ERF (Homo sapiens, UniProt P50548 1-548)
T5 sequence: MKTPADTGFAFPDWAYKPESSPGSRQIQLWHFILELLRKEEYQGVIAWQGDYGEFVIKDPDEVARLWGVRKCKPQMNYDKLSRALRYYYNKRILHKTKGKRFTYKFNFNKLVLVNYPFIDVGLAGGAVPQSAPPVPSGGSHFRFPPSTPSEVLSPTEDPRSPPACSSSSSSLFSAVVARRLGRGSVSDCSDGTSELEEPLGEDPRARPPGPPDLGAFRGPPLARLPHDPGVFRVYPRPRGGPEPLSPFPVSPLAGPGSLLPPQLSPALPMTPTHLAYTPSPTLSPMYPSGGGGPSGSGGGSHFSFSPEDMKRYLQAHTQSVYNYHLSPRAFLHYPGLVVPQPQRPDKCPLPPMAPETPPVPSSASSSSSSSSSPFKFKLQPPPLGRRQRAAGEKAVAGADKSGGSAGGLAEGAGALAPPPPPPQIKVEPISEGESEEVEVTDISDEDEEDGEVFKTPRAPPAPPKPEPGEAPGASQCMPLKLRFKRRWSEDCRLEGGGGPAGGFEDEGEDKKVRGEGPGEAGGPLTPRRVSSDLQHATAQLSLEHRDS
Summary of the method: as §1

ETV3L = target: T6, ETV3L (Homo sapiens, UniProt Q6ZN32 1-361)
T6 sequence: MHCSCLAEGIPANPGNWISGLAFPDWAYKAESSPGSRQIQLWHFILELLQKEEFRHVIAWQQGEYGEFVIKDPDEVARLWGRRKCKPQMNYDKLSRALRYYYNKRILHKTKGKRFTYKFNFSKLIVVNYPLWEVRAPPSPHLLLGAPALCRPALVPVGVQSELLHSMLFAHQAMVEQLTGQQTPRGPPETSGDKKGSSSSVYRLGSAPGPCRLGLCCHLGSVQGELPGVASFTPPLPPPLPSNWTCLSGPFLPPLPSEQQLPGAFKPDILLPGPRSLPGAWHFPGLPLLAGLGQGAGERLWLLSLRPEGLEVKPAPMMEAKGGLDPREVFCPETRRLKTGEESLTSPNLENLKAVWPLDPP
Summary of the method: as §1

ETS2 = target: T7, ETS2 (Homo sapiens, UniProt P15036 1-469)
T7 sequence: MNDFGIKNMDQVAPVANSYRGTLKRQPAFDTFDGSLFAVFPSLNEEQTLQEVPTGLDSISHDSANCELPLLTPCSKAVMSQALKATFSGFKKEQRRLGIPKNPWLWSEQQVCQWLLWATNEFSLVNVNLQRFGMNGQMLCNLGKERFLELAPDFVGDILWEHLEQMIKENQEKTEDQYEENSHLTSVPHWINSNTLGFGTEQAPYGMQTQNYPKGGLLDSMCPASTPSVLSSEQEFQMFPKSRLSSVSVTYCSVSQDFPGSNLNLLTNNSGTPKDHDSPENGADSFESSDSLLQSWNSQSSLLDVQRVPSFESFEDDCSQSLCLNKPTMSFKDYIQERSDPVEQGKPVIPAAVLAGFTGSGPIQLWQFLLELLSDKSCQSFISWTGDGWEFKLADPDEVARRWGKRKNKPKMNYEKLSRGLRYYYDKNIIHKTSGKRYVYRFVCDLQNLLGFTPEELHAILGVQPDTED
Summary of the method: as §1

SPDEF = target: T8, SPDEF (Homo sapiens, UniProt O95238 1-335)
T8 sequence: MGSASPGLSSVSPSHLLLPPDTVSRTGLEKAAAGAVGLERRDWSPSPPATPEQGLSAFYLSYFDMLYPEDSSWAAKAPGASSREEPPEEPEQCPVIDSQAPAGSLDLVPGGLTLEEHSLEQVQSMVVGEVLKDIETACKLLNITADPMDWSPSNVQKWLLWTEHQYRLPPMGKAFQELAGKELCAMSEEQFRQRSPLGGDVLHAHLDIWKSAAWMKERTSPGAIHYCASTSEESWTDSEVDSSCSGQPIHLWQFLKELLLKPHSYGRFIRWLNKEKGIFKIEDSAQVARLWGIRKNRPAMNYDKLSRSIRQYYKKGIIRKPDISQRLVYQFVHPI
Summary of the method: as §1

ETV7 = target: T9, ETV7 (Homo sapiens, UniProt Q9Y603 1-341)
T9 sequence: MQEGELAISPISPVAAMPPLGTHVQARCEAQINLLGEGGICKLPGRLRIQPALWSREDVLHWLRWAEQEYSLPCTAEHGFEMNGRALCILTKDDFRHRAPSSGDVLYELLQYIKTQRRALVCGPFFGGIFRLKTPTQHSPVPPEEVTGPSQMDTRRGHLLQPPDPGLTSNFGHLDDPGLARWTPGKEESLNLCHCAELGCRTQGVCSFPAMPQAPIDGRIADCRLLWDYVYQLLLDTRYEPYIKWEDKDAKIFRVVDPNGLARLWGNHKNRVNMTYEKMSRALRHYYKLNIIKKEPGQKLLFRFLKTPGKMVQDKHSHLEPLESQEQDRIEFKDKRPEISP
Summary of the method: as §1

ELF5 = target: T10, ELF5 (Homo sapiens, UniProt Q9UKW6-2 1-255)
T10 sequence: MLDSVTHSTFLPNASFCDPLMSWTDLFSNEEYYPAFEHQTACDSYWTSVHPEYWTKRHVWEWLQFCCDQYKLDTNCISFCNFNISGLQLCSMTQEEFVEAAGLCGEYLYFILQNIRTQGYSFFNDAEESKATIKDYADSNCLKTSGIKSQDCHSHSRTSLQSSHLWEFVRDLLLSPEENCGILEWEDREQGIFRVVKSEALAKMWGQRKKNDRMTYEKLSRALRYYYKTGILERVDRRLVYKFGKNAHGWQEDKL
Summary of the method: as §1

ETV3 = target: T11, ETV3 (Homo sapiens, UniProt P41162-2 1-143)
T11 sequence: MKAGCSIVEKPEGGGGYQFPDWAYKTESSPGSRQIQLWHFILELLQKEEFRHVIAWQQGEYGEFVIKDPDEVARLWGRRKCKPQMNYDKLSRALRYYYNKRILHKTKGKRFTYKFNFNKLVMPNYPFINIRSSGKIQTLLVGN
Summary of the method: as §1

ETV6 = ETV6 (Homo sapiens, UniProt P41212 1-452)
Summary of the method: as §1

ELF3 = target: T12, ELF3 (Homo sapiens, UniProt P78545 1-371)
T12 sequence: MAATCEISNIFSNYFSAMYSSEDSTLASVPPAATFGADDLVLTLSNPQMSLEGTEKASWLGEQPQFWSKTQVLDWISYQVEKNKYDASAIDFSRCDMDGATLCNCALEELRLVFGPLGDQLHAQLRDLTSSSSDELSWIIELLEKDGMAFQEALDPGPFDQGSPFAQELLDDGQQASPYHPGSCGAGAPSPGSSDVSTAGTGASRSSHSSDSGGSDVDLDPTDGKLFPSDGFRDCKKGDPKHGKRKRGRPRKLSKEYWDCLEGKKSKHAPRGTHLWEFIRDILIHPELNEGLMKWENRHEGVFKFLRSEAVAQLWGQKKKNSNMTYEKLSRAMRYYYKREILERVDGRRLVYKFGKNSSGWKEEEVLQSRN
Summary of the method: as §1

CRX = CRX (Homo sapiens, UniProt O43186 1-299)
Summary of the method: as §1

Sequence of ETV5 (P41161 whole entry): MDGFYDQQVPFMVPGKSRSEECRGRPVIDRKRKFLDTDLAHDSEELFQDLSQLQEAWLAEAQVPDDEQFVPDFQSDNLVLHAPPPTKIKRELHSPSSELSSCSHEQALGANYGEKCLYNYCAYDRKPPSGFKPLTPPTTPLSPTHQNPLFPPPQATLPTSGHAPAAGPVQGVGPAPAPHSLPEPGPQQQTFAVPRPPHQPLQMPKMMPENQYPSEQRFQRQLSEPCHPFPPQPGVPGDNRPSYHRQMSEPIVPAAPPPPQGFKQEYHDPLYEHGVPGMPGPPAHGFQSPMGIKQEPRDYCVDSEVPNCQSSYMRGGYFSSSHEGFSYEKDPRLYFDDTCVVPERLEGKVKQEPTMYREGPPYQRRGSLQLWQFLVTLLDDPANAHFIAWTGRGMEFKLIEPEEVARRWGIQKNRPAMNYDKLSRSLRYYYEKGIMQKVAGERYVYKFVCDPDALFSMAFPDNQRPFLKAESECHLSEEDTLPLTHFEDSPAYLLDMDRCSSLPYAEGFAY
Sequence of ETV6 (P41212 whole entry): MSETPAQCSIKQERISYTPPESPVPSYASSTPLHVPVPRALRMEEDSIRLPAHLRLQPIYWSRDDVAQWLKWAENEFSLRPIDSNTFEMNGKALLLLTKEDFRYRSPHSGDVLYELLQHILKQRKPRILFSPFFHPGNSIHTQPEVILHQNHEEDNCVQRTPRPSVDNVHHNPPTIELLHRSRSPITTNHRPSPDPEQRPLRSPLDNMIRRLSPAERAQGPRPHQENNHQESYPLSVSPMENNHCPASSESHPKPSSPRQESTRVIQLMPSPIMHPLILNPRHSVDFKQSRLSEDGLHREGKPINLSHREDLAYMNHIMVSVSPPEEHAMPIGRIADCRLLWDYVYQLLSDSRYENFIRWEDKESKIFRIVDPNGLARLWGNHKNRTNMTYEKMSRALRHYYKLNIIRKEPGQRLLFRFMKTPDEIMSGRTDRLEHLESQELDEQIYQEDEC
Sequence of ELF4 (Q99607 whole entry): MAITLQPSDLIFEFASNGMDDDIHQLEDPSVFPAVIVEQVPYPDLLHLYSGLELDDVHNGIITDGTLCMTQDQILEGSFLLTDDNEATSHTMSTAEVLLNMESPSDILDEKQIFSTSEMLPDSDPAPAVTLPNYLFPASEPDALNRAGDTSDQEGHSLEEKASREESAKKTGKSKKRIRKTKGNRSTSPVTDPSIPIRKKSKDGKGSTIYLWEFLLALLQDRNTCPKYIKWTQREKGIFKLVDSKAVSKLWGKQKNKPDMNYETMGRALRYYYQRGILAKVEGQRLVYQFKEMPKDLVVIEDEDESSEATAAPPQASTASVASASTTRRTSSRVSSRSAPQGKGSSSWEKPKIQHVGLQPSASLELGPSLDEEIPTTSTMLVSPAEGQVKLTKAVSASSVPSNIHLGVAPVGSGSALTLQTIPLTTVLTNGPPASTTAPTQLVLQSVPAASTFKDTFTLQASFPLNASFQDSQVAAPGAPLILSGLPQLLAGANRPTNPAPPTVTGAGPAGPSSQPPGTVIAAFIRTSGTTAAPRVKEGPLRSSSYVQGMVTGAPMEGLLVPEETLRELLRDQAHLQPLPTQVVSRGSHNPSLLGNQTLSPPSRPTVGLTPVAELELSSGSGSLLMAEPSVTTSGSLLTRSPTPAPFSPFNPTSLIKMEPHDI
Sequence of ETV1 (P50549 whole entry): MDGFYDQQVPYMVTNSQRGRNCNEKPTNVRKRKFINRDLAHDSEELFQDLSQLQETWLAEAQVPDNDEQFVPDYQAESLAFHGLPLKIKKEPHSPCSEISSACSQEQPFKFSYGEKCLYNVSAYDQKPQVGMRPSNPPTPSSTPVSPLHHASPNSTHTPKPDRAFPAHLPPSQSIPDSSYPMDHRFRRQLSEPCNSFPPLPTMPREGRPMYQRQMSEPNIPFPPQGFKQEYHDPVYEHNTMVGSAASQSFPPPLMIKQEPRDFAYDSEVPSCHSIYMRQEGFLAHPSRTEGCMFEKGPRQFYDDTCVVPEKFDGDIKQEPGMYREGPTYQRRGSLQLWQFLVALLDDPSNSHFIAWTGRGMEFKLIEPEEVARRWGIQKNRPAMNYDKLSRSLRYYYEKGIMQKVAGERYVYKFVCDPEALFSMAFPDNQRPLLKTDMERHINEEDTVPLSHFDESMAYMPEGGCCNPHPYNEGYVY
Sequence of CRX (O43186 whole entry): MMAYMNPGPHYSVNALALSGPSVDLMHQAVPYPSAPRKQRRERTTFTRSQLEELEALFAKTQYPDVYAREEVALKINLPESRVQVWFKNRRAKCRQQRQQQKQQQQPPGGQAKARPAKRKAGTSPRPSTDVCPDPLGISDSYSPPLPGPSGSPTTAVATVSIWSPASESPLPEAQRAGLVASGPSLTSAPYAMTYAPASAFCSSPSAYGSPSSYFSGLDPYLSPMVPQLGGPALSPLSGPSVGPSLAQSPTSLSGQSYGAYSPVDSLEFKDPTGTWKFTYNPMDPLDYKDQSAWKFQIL

Sequence	binding signal (FEV)	binding signal (ETV5)	binding signal (SPIC)	binding signal (ELF4)	binding signal (ELK4)	binding signal (ETV2)	binding signal (ETV1)	binding signal (ERF)	binding signal (ETV3L)	binding signal (ETS2)	binding signal (SPDEF)	binding signal (ETV7)	binding signal (ELF5)	binding signal (ETV3)	binding signal (ETV6)	binding signal (ELF3)	binding signal (CRX)
TGGTCC	1.12 fold enrichment (6-mer frequency, TF over GST control)	1.23 fold enrichment (6-mer frequency, TF over GST control)	1.32 fold enrichment (6-mer frequency, TF over GST control)	1.22 fold enrichment (6-mer frequency, TF over GST control)	1.29 fold enrichment (6-mer frequency, TF over GST control)	1.23 fold enrichment (6-mer frequency, TF over GST control)	1.2 fold enrichment (6-mer frequency, TF over GST control)	1.19 fold enrichment (6-mer frequency, TF over GST control)	1.1 fold enrichment (6-mer frequency, TF over GST control)	1.23 fold enrichment (6-mer frequency, TF over GST control)	1.26 fold enrichment (6-mer frequency, TF over GST control)	1.18 fold enrichment (6-mer frequency, TF over GST control)	1.19 fold enrichment (6-mer frequency, TF over GST control)	1.28 fold enrichment (6-mer frequency, TF over GST control)	1.18 fold enrichment (6-mer frequency, TF over GST control)		
TTGGGT	1.07 fold enrichment (6-mer frequency, TF over GST control)	1.04 fold enrichment (6-mer frequency, TF over GST control)	1.07 fold enrichment (6-mer frequency, TF over GST control)	1.08 fold enrichment (6-mer frequency, TF over GST control)	1.09 fold enrichment (6-mer frequency, TF over GST control)		1.06 fold enrichment (6-mer frequency, TF over GST control)	1.27 fold enrichment (6-mer frequency, TF over GST control)	1.1 fold enrichment (6-mer frequency, TF over GST control)	1.03 fold enrichment (6-mer frequency, TF over GST control)	1.04 fold enrichment (6-mer frequency, TF over GST control)	1.08 fold enrichment (6-mer frequency, TF over GST control)	1.08 fold enrichment (6-mer frequency, TF over GST control)			1.14 fold enrichment (6-mer frequency, TF over GST control)	1.07 fold enrichment (6-mer frequency, TF over GST control)
GCCCGC	1.11 fold enrichment (6-mer frequency, TF over GST control)	1.02 fold enrichment (6-mer frequency, TF over GST control)	1.34 fold enrichment (6-mer frequency, TF over GST control)	1.19 fold enrichment (6-mer frequency, TF over GST control)	1.15 fold enrichment (6-mer frequency, TF over GST control)	1.16 fold enrichment (6-mer frequency, TF over GST control)	1.06 fold enrichment (6-mer frequency, TF over GST control)	1.11 fold enrichment (6-mer frequency, TF over GST control)	1.09 fold enrichment (6-mer frequency, TF over GST control)	1.02 fold enrichment (6-mer frequency, TF over GST control)	1.04 fold enrichment (6-mer frequency, TF over GST control)	1.13 fold enrichment (6-mer frequency, TF over GST control)	1.1 fold enrichment (6-mer frequency, TF over GST control)	1.16 fold enrichment (6-mer frequency, TF over GST control)	1.07 fold enrichment (6-mer frequency, TF over GST control)		
GTCCAC	1.08 fold enrichment (6-mer frequency, TF over GST control)	1.07 fold enrichment (6-mer frequency, TF over GST control)	1.05 fold enrichment (6-mer frequency, TF over GST control)	1.06 fold enrichment (6-mer frequency, TF over GST control)	1.07 fold enrichment (6-mer frequency, TF over GST control)	1.14 fold enrichment (6-mer frequency, TF over GST control)		1.07 fold enrichment (6-mer frequency, TF over GST control)	1.12 fold enrichment (6-mer frequency, TF over GST control)	1.05 fold enrichment (6-mer frequency, TF over GST control)		1.01 fold enrichment (6-mer frequency, TF over GST control)			1.03 fold enrichment (6-mer frequency, TF over GST control)		
